Compounds with a hit are over-represented: about 19% of the library has one in this group of screens.
TDP1 cell noCPT: qHTS for Inhibitors of human tyrosyl-DNA phosphodiesterase 1 (TDP1): qHTS in cells in absence of CPT | Potency, µM (top dose mostly 46.2 µM), without a hit: at the top dose activity change, negative = growth inhibition, actives largely listed as inhibitors | DT40 Tdp1-/- hTDP1 cells, no CPT, ATP luminescence, 48 h | 420,000 tested, 15% active | AID 686978, 2013; further: potency means the concentration at half of the fitted maximal effect; nearly all actives have a fitted effect of over 55% in size
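Compound effects on proliferation are scored in DT40 Tdp1-/-;hTDP1 cells in the absence of CPT. ATP levels (CellTiter-Glo luminescence) are recorded after a ≥48 hr, 37 °C incubation.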
uPA surface inh: cell surface uPA generation inhibition; cell surface uPA generation assay, qHTS; Potency, µM (doses to about 38.3 µM), for inactives: at the top dose activity change, negative = inhibition, hits mostly inhibitors; 330,000 tested, 0.31% active; AID 540303; active means well fitted inhibition curve with a large enough effect; inconclusive means small, poorly fitted or top-dose-only effect; inactive means no such curve, though single readings can be large or run the other way; tested in mouse RAW 264.7 cells; further: potency means the concentration at half of the fitted maximal effect; nearly all actives have a fitted effect of over 55% in size
HT1080 IDH1KD tx: HT-1080 IDH1 knockdown cell toxicity (counter line); HT-1080 IDH1 knockdown viability, ATP luminescence, 48 h; Potency, µM (highest dose often 46.1 µM), inactives show at the top dose activity, negative = toxicity, actives largely listed as cytotoxic; 360,000 tested, 2% active;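 further: potency means the concentration at half of the fitted maximal effect; 0% = DMSO wells and -100% = cell-free medium wells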
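Cytotoxicity counter-line: IDH1KD HT-1080, 48 h, CellTiter-Glo. Curves classed by r2, magnitude and activity.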
IL-1B inflam inh: inhibitors of inflammasome signaling (IL-1 beta secretion). 360,000 tested, 4.7% active. activity change, % at 57.5 µM. THP-1 LPS/ATP IL-1B secretion, AlphaLISA, 16 h; stronger effect = lower value; in the data active means activity change below about -50%; inconclusive means mostly about -30% to -49%
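THP-1 cells pretreated 1 hr with compounds (up to 57.5 uM final), then stimulated with LPS (250 ng/mL final) plus ATP (1.25 mM final); secreted IL-1B measured by AlphaLISA after 16 hr, decreased signal indicating inhibition.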
HT1080-NT tox: kills 2HG-producing HT-1080-NT fibrosarcoma cells; HT-1080-NT fibrosarcoma viability, CellTiter-Glo ATP luminescence, 48 h; Potency, µM (highest dose often 46.1 µM), for inactives: at the highest dose activity, negative = less viability, actives largely listed as cytotoxic; 360,000 tested, 1.6% active; AID 686970;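 further: NT is the 2HG producing partner of a matched IDH1 knockdown line; potency means the concentration at half of the fitted maximal effect; 0% = DMSO-treated cells and -100% = media-only wells without cells; nearly all actives have a fitted effect of over 55% in size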
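HT-1080-NT fibrosarcoma cells (2HG-overproducing), 750 cells/well in RPMI with 5% FBS, dosed after 2 h and incubated 48 h at 37C. CellTiter-Glo luminescence normalized to DMSO and no-cell wells; concentration-response curves fitted and classed.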
TDP1 cell CPT: DT40-hTDP1 cell growth loss with CPT | chicken DT40 Tdp1-/-;hTDP1 cells + 20 nM CPT, ATP luminescence, 48 h | Potency, µM (highest dose often 46.2 µM), for the others: at the top dose activity change, negative = growth inhibition, hits mostly inhibitors | 420,000 tested, 12% active; further: potency means the concentration at half of the fitted maximal effect; nearly all actives have a fitted effect of over 55% in size
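Chicken DT40 Tdp1-/- cells stably complemented with human TDP1 were seeded at 400 cells/well in medium containing 20 nM camptothecin, exposed to pin-transferred compounds, and grown at 37 °C for at least 48 hr. Viability was read as ATP luminescence.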
Active calls of the source: *; [ ] = another dose, or the depositor's remark. Unless noted, the call rests on the fitted dose curve; in most records, active means well fitted curve in the direction sought with a large enough effect; inconclusive means small, poorly fitted or top-dose-only effect, or another doubt; inactive means no such curve, though single readings can be large; an effect the other way counts as inactive or inconclusive. Unless noted, on the % scale 0 is the no-effect control and ±100 the full control effect.

For O=C(c1ccccc1)c1ccc(-n2ccnc2)c([N+](=O)[O-])c1 the results were TDP1 cell noCPT 20.6µM*, uPA surface inh -8.2%, HT1080 IDH1KD tx 2.4%, IL-1B inflam inh 20.0, HT1080-NT tox 6.6% and TDP1 cell CPT -25.6%.
Screening COc1cc(C(=O)NCC(=O)N/N=C/c2ccc(-c3ccc([N+](=O)[O-])cc3)o2)cc(OC)c1OC returned TDP1 cell noCPT 20.6µM*, uPA surface inh -4.8%, HT1080 IDH1KD tx -26.9%, IL-1B inflam inh inconclusive, HT1080-NT tox -22.0% and TDP1 cell CPT inconclusive.
Screening O=C(Nc1nccs1)c1cn(-c2ccccc2)nc1-c1ccccc1 returned TDP1 cell noCPT inconclusive, uPA surface inh -7.4%, HT1080 IDH1KD tx inconclusive, IL-1B inflam inh -62.5*, HT1080-NT tox -6.8% and TDP1 cell CPT inconclusive.
For CCOc1ccccc1Nc1nc(-c2ccc(C)cc2)c(CC(=O)O)s1 the results were TDP1 cell noCPT -13.7% and TDP1 cell CPT inconclusive.
`COc1cccc2sc(NN)nc12` gave TDP1 cell noCPT inconclusive, uPA surface inh 3.3%, HT1080 IDH1KD tx inconclusive, IL-1B inflam inh -0.6, HT1080-NT tox -22.1% and TDP1 cell CPT inconclusive.
Cc1ccc(S(=O)(=O)N2CCN(c3nc(-c4cscn4)nc4ccccc34)CC2)cc1 was read as TDP1 cell noCPT inconclusive, HT1080 IDH1KD tx 1.3%, HT1080-NT tox -16.0% and TDP1 cell CPT inconclusive.
For COc1ccccc1C(=O)Nc1cccc2cccnc12 the results were TDP1 cell noCPT inconclusive, uPA surface inh -5.8%, HT1080 IDH1KD tx -13.1%, IL-1B inflam inh -28.0, HT1080-NT tox -7.7% and TDP1 cell CPT inconclusive.
For O=C(Nc1cccc(Cl)c1)Nc1cc(S(=O)(=O)N2CCCCC2)ccc1Cl the results were TDP1 cell noCPT inconclusive, uPA surface inh -16.4%, HT1080 IDH1KD tx 25.9µM*, IL-1B inflam inh -88.4*, HT1080-NT tox inconclusive and TDP1 cell CPT inconclusive.
For CCCCSC(=S)NC1CCS(=O)(=O)C1 (configuration not stated) the results were TDP1 cell noCPT 11.6µM*, uPA surface inh -8.2%, HT1080 IDH1KD tx inconclusive, IL-1B inflam inh -98.2*, HT1080-NT tox -28.8% and TDP1 cell CPT 9.2µM*.
`C=CCNC(=O)c1onc(CSc2ccc(Cl)cc2)c1C(=O)NCC=C` gave TDP1 cell noCPT 16.4µM*, uPA surface inh 5.4%, HT1080 IDH1KD tx -0.1%, IL-1B inflam inh -14.7, HT1080-NT tox -9.4% and TDP1 cell CPT inconclusive.
`Cc1cccc2cc3c(nc12)SC(=NCC1CCCO1)N(Cc1ccco1)C3` (configuration not stated) gave TDP1 cell noCPT 23.1µM*, uPA surface inh -7.6%, HT1080 IDH1KD tx 10.3µM*, IL-1B inflam inh -100.0*, HT1080-NT tox 5.8µM* and TDP1 cell CPT inconclusive.
For CCC1CCCCN1C(=O)CSc1nnc(-c2ccc(Cl)cc2)o1 (configuration not stated) the results were TDP1 cell noCPT 16.4µM*, uPA surface inh inconclusive, HT1080 IDH1KD tx 2.9%, IL-1B inflam inh 20.3, HT1080-NT tox 0.8% and TDP1 cell CPT 20.6µM*.

Screening data deposited in PubChem by National Center for Advancing Translational Sciences (NCATS).
